This is an account of results in PMC11995724, “Antibiotic target discovery by integrated phenotypic and activity-based profiling of electrophilic fragments” (Cell chemical biology, 2025).

Out of some 3,200 compounds screened, about 110 (3.4%) showed an effect of 50% or more. This excerpt belongs to a sample that is enriched for strong results.

The experiment deals with T1, V. cholerae SAD30.
T1 construct: SAD30
Also noted: species or system S. aureus MSSA476 (TSB) or V. cholerae SAD30 (LB); 384-well bacterial growth screen at 25 uM, OD600 relative to DMSO control. The note with it: relative growth, OD600, LB; 25 µM; inhibitor.
In the case of `C=CC(=O)N1CCC(F)CC1` [1-D14, 1-(4-fluoropiperidin-1-yl)prop-2-en-1-one], the “% of control remaining” value is given as 79.2444%.

With `C=CC(=O)N1CCC(C(=O)N[C@H]2CCC[C@H]2O)CC1` [2-K04, N-[(1S,2R)-2-hydroxycyclopentyl]-1-(prop-2-enoyl)piperidine-4-carboxamide], the “% of control remaining” value came out at 95.9085%.

`COc1cc2c(cc1NC(=O)C(C)Cl)oc1ccccc12` (stereo not drawn) [6-G09, 2-chloro-N-{4-methoxy-8-oxatricyclo[7.4.0.0,2,7]trideca-1(9),2(7),3,5,10,12-hexaen-5-yl}propanamide]: the “% of control remaining” value was 55.9674%.

Take `COc1ccc(NC(=O)CCl)c([N+](=O)[O-])c1` [4-I21, 2-chloro-N-(4-methoxy-2-nitrophenyl)acetamide]: the “% of control remaining” value stood at 107.311%.

`O=C(CCl)Cc1ccc(Cl)cc1Cl` [10-A15, 1-chloro-3-(2,4-dichlorophenyl)propan-2-one]: the “% of control remaining” value was 22.1313%.

Take `CC(Cl)C(=O)Nc1c(Cl)cccc1Cl` (stereo not shown) [4-B16, 2-chloro-N-(2,6-dichlorophenyl)propanamide]: the “% of control remaining” value was determined as 102.653%.

Turning to `COc1ccc(OC)c(NC(=O)CCl)c1` [6-O04, 2-chloro-N-(2,5-dimethoxyphenyl)acetamide], the “% of control remaining” value is 96.0091%.

With `O=C1C=CC(=O)N1CCCCO` [10-K07, 1-(4-hydroxybutyl)-2,5-dihydro-1H-pyrrole-2,5-dione], the “% of control remaining” value was determined as 17.4557%.

As to `CCC(NC(=O)CCl)c1ccc(C)cc1` (stereo not drawn) [4-K17, 2-chloro-N-[1-(4-methylphenyl)propyl]acetamide], the “% of control remaining” value was 97.3043%.

For `N#CC(=Cc1ccc(Cl)cc1Cl)C(=O)Nc1nccs1` [9-H19, 2-cyano-3-(2,4-dichlorophenyl)-N-(1,3-thiazol-2-yl)prop-2-enamide], the “% of control remaining” value worked out at 79.4697%.

Consider `N#Cc1ccccc1N1C(=O)C=CC1=O` [10-B13, 2-(2,5-dioxo-2,5-dihydro-1H-pyrrol-1-yl)benzonitrile], for which the “% of control remaining” value is 22.7547%.

Consider `C=CC(=O)N1CCC[C@H]1C(=O)Nc1cccc(C)n1` [1-B10, (2S)-N-(6-methylpyridin-2-yl)-1-(prop-2-enoyl)pyrrolidine-2-carboxamide], for which the “% of control remaining” value came out at 90.0393%.

Take `N#Cc1ccccc1NC(=O)CCl` [5-P04, 2-chloro-N-(2-cyanophenyl)acetamide]: the “% of control remaining” value is recorded as 116.339%.

Regarding `O=C(CCl)c1ccc2c(c1)-c1ccccc1C2` [10-H17, 2-chloro-1-(9H-fluoren-3-yl)ethan-1-one], the “% of control remaining” value amounted to 91.4865%.

Turning to `CC1CN(c2ccc(NC(=O)C(C#N)=Cc3ccco3)cc2)CC(C)O1` (stereo not drawn) [9-J09, 2-cyano-N-[4-(2,6-dimethylmorpholin-4-yl)phenyl]-3-(furan-2-yl)prop-2-enamide], the “% of control remaining” value is 84.3644%.

As for `Cc1nc(C#N)c(N2CCN(C(=O)CCl)CC2)o1` [5-L18, 5-[4-(2-chloroacetyl)piperazin-1-yl]-2-methyl-1,3-oxazole-4-carbonitrile], the “% of control remaining” value stood at 96.3329%.

`O=C1C=CC(=O)N1CCc1ccccc1` [10-E20, 1-(2-phenylethyl)-2,5-dihydro-1H-pyrrole-2,5-dione]: the “% of control remaining” value came to 27.5862%.

Turning to `CCOc1ccc(N2C(=O)C=CC2=O)cc1` [10-A14, 1-(4-ethoxyphenyl)-2,5-dihydro-1H-pyrrole-2,5-dione], the “% of control remaining” value was determined as 23.3781%.

Take `O=C(CCl)N1N=C(c2cccs2)CC1c1cccc(O)c1` (stereo not shown) [6-L04, 2-chloro-1-[5-(3-hydroxyphenyl)-3-(thiophen-2-yl)-4,5-dihydro-1H-pyrazol-1-yl]ethan-1-one]: the “% of control remaining” value came out at 102.076%.

As for `CN(C)c1nc(N2CCOCC2)ncc1NC(=O)CCl` [5-M22, 2-chloro-N-[4-(dimethylamino)-2-(morpholin-4-yl)pyrimidin-5-yl]acetamide], the “% of control remaining” value was 105.916%.

Take `CN(CC(=O)Nc1cccc(Cl)c1)C(=O)CCl` [5-F18, 2-chloro-N-{[(3-chlorophenyl)carbamoyl]methyl}-N-methylacetamide]: the “% of control remaining” value was determined as 84.0601%.

On to `O=C(CCl)c1cscn1` [10-L08, 2-chloro-1-(1,3-thiazol-4-yl)ethan-1-one], for which the “% of control remaining” value came to 0%.

For `C=CC(=O)NCc1cn([C@@H]2COC[C@H]2OC)nn1` [1-J17, N-({1-[(3R,4S)-4-methoxyoxolan-3-yl]-1H-1,2,3-triazol-4-yl}methyl)prop-2-enamide], the “% of control remaining” value worked out at 85.0523%.

On to `C=CC(=O)NCC(=C)c1ccccc1` [2-B09, N-(2-phenylprop-2-en-1-yl)prop-2-enamide], for which the “% of control remaining” value is 87.2624%.

On to `O=C1C=CC(=O)N1c1cc(C(F)(F)F)ccc1Cl` [10-G09, 1-[2-chloro-5-(trifluoromethyl)phenyl]-2,5-dihydro-1H-pyrrole-2,5-dione], for which the “% of control remaining” value turned out to be 26.3394%.

Regarding `CN(Cc1ccc(N(C)C)cc1)C(=O)CCl.Cl` [5-F06, 2-chloro-N-{[4-(dimethylamino)phenyl]methyl}-N-methylacetamide hydrochloride], the “% of control remaining” value is reported as 92.298%.

Consider `O=C(NC1CC1)C1(C(=O)N2CCSSCC2)CCC1` [10-B21, N-cyclopropyl-1-(1,2,5-dithiazepane-5-carbonyl)cyclobutane-1-carboxamide], for which the “% of control remaining” value is recorded as 104.89%.

With `Cc1noc(C)c1C(=O)CCl` [10-K13, 2-chloro-1-(3,5-dimethyl-1,2-oxazol-4-yl)ethan-1-one], the “% of control remaining” value was 23.0664%.

As for `CC(=O)Nc1cccc(N2C(=O)C=CC2=O)c1` [10-D09, N-[3-(2,5-dioxo-2,5-dihydro-1H-pyrrol-1-yl)phenyl]acetamide], the “% of control remaining” value came out at 85.564%.

Turning to `CC(=O)NCCc1cc(C(=O)CCl)ccc1F` [10-O05, N-{2-[5-(2-chloroacetyl)-2-fluorophenyl]ethyl}acetamide], the “% of control remaining” value was 118.138%.

As for `C=CC(=O)N1CCC(c2nc(C3CC3)no2)C1` (stereo not shown) [2-E09, 1-[3-(3-cyclopropyl-1,2,4-oxadiazol-5-yl)pyrrolidin-1-yl]prop-2-en-1-one], the “% of control remaining” value was 93.9014%.

On to `C=CC(=O)Nc1ccnn1Cc1cccc(Cl)c1` [1-N14, N-{1-[(3-chlorophenyl)methyl]-1H-pyrazol-5-yl}prop-2-enamide], for which the “% of control remaining” value is recorded as 86.3592%.

Take `O=C(CCl)N1CC(Cc2ccc(F)cc2F)C1` [5-G20, 2-chloro-1-{3-[(2,4-difluorophenyl)methyl]azetidin-1-yl}ethan-1-one]: the “% of control remaining” value was 89.2718%.

Turning to `Cc1cc(C)c(C(=O)CCl)c(C)c1` [10-C08, 2-chloro-1-(2,4,6-trimethylphenyl)ethan-1-one], the “% of control remaining” value was determined as 98.9675%.

Turning to `CC(Cl)C(=O)NCc1ccon1` (stereo not shown) [7-I13, 2-chloro-N-[(1,2-oxazol-3-yl)methyl]propanamide], the “% of control remaining” value is recorded as 79.9604%.

`CC(Cl)C(=O)N(C)CCn1c(=O)oc2ccccc21` (stereo not shown) [7-H15, 2-chloro-N-methyl-N-[2-(2-oxo-2,3-dihydro-1,3-benzoxazol-3-yl)ethyl]propanamide]: the “% of control remaining” value is recorded as 82.4715%.

Take `C=CC(=O)N[C@H]1CCO[C@@H]1c1ccnn1C(C)C` (racemic) [3-K05, rac-N-[(2R,3R)-2-[1-(propan-2-yl)-1H-pyrazol-5-yl]oxolan-3-yl]prop-2-enamide]: the “% of control remaining” value was 98.7943%.

For the compound `O=C(c1ccccc1)c1cc(Cl)ccc1N1C(=O)C=CC1=O` [10-M16, 1-(2-benzoyl-4-chlorophenyl)-2,5-dihydro-1H-pyrrole-2,5-dione], the “% of control remaining” value turned out to be 57.9778%.

On to `C=CC(=O)N1CCCC(c2nc(N(C)C)no2)C1` (stereo not drawn) [3-A13, 1-{3-[3-(dimethylamino)-1,2,4-oxadiazol-5-yl]piperidin-1-yl}prop-2-en-1-one], for which the “% of control remaining” value was determined as 112.204%.

Consider `C=CC(=O)NC(C)c1cn(-c2ccccc2)nn1` (stereo not drawn) [1-N04, N-[1-(1-phenyl-1H-1,2,3-triazol-4-yl)ethyl]prop-2-enamide], for which the “% of control remaining” value came out at 110.893%.

Regarding `CCS(=O)(=O)N1CCc2cc(C(=O)CCl)ccc21` [10-E18, 2-chloro-1-[1-(ethanesulfonyl)-2,3-dihydro-1H-indol-5-yl]ethan-1-one], the “% of control remaining” value is reported as 27.8979%.

In the case of `Cc1cc(C(=O)CCl)c(C)c(C)c1C` [10-I06, 2-chloro-1-(2,3,4,5-tetramethylphenyl)ethan-1-one], the “% of control remaining” value is 98.9675%.

For `N#CC(=Cc1ccc(O)cc1)C(=O)NCCc1c(F)cccc1F` [9-I16, 2-cyano-N-[2-(2,6-difluorophenyl)ethyl]-3-(4-hydroxyphenyl)prop-2-enamide], the “% of control remaining” value was 83.8205%.

For `Cc1cc(C(=O)CCl)c(C)n1-c1cc(Cl)cc(Cl)c1` [10-I04, 2-chloro-1-[1-(3,5-dichlorophenyl)-2,5-dimethyl-1H-pyrrol-3-yl]ethan-1-one], the “% of control remaining” value was 87.746%.

With `CCn1nc(C)c(C(=O)CCl)n1` [10-P08, 2-chloro-1-(2-ethyl-5-methyl-2H-1,2,3-triazol-4-yl)ethan-1-one], the “% of control remaining” value is given as 40.2104%.

In the case of `C=CC(=O)Nc1cnn(C2CCCC2)c1` [3-O21, N-(1-cyclopentyl-1H-pyrazol-4-yl)prop-2-enamide], the “% of control remaining” value was 106.734%.

Take `CCn1ncc(C(=O)CCl)n1` [10-E13, 2-chloro-1-(2-ethyl-2H-1,2,3-triazol-4-yl)ethan-1-one]: the “% of control remaining” value was 0%.

For `Cc1cc(C(=O)CCl)c(C)n1CC(N)=O` [10-O16, 2-[3-(2-chloroacetyl)-2,5-dimethyl-1H-pyrrol-1-yl]acetamide], the “% of control remaining” value came out at 94.6035%.

For the compound `CCN(CC)S(=O)(=O)c1cccc(NC(=O)CCl)c1` [4-M07, 2-chloro-N-[3-(diethylsulfamoyl)phenyl]acetamide], the “% of control remaining” value was 105.931%.

As to `C[C@H]1CN(C(=O)CCl)CCN1C(=O)c1cscn1` [5-L05, 2-chloro-1-[(3S)-3-methyl-4-(1,3-thiazole-4-carbonyl)piperazin-1-yl]ethan-1-one], the “% of control remaining” value turned out to be 86.0775%.

On to `Cc1cc(C(=O)CCl)c(C)n1-c1ccc(Cl)c(Cl)c1` [10-D18, 2-chloro-1-[1-(3,4-dichlorophenyl)-2,5-dimethyl-1H-pyrrol-3-yl]ethan-1-one], for which the “% of control remaining” value is reported as 108.475%.

As to `COc1ccc(OC)c(C(C)NC(=O)CCl)c1` (stereo not drawn) [4-M19, 2-chloro-N-[1-(2,5-dimethoxyphenyl)ethyl]acetamide], the “% of control remaining” value was determined as 102.48%.
